# Columns and labels:
# Assay in all cases: DAPPL (digital affinity profiling via proximity ligation, sequencing); 10 mM Tris-HCl pH 7.5, 50 mM NaCl, 1 mM DTT, 4% glycerol, room temperature, 30 min; GST-TFs on glutathione beads, 16-mer random dsDNA library, 0.1% formaldehyde crosslink after washing; high values mean tight binding
# Conditions in all cases: protein: recombinant; tags: N-terminal GST; dsDNA, one strand shown
# ELK1 = molecular target: T1, ELK1 (Homo sapiens, UniProt P19419 1-428)
# T1 sequence: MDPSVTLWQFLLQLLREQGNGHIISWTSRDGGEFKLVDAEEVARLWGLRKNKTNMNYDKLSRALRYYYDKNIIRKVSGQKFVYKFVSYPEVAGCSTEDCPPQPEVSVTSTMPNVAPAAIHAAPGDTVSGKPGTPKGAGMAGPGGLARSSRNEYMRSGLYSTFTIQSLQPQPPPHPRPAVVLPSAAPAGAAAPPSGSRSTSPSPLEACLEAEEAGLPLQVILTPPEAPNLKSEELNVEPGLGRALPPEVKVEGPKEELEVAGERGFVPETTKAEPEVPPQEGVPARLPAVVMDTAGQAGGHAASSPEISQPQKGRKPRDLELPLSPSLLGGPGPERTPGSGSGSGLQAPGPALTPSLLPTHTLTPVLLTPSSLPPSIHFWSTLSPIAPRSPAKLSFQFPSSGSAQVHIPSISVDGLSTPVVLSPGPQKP
# Outline: (§1)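 GST fusions of human transcription factors were expressed in yeast and captured with glutathione beads. Once given DNA barcodes and pooled alongside a tag-only sample, they were incubated for 30 min at room temperature with 200 nmole of a random double-stranded 16-mer DNA library in Tris/NaCl/DTT/glycerol buffer, then washed, crosslinked (0.1% formaldehyde), proximity-ligated, PCR-amplified and sequenced on an Illumina NextSeq500. The binding signal of each hexamer is its read frequency for a factor divided by its frequency for the tag-only sample.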
# ELF1 = ELF1 (Homo sapiens, UniProt P32519 1-619)
# Outline: as §1
# EHF = molecular target: T2, EHF (Homo sapiens, UniProt Q9NZC4 1-300)
# T2 sequence: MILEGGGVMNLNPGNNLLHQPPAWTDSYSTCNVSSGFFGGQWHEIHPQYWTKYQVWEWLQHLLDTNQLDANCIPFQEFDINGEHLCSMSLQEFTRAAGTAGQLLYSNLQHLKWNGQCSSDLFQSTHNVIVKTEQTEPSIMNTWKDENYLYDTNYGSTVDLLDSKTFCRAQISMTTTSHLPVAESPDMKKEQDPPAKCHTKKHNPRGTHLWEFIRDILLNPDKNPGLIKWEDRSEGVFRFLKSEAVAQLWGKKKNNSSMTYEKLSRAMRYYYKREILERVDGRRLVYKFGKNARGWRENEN
# Outline: as §1
# SPIB = SPIB (Homo sapiens, UniProt Q01892 1-262)
# Outline: as §1
# ELK3 = molecular target: T3, ELK3 (Homo sapiens, UniProt P41970 1-407)
# T3 sequence: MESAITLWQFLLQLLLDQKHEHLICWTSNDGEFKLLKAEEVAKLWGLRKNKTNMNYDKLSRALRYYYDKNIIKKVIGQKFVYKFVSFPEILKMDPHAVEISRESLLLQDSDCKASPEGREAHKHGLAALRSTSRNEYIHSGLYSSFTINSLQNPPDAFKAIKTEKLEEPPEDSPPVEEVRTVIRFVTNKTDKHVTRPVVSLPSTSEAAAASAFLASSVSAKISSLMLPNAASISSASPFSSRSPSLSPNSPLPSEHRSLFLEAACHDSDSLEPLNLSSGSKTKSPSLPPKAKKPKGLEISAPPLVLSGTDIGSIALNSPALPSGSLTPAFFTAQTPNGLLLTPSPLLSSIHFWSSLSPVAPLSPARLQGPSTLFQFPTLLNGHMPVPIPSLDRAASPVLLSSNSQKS
# Outline: as §1
# ETV5 = ETV5 (Homo sapiens, UniProt P41161 1-510)
# Outline: as §1
# SPIC = molecular target: T4, SPIC (Homo sapiens, UniProt Q8N5J4 1-248)
# T4 sequence: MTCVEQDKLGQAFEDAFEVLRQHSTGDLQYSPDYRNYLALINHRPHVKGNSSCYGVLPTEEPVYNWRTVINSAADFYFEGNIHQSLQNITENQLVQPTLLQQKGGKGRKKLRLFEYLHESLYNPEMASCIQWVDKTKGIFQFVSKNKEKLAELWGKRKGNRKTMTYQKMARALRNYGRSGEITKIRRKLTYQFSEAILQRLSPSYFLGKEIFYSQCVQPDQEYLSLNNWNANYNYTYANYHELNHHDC
# Outline: as §1
# ELF4 = ELF4 (Homo sapiens, UniProt Q99607 1-663)
# Outline: as §1
# ELK4 = molecular target: T5, ELK4 (Homo sapiens, UniProt P28324-2 1-405)
# T5 sequence: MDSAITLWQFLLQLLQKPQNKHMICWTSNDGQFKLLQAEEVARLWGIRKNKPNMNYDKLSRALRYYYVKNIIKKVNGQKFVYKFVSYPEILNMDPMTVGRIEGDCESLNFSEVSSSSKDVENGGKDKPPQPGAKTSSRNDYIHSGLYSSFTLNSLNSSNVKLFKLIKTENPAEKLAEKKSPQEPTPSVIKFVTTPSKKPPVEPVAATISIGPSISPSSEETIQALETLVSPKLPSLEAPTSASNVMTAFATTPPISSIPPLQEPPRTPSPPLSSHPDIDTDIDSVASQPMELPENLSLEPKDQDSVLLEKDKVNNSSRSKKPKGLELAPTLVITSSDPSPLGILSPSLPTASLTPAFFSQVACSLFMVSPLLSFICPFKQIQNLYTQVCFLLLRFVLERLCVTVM
# Outline: as §1
# ELF3 = molecular target: T6, ELF3 (Homo sapiens, UniProt P78545 1-371)
# T6 sequence: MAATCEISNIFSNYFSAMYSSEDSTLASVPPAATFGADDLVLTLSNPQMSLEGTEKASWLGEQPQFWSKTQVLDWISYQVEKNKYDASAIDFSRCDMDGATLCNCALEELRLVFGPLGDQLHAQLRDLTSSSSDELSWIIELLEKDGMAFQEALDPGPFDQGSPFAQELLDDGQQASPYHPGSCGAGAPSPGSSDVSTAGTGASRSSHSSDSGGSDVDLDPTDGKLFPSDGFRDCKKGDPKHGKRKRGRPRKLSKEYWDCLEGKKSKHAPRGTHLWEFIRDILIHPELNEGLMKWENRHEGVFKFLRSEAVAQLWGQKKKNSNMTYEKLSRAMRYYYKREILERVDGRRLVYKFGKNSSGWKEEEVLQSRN
# Outline: as §1
# ETV1 = ETV1 (Homo sapiens, UniProt P50549 1-477)
# Outline: as §1
# ERF = molecular target: T7, ERF (Homo sapiens, UniProt P50548 1-548)
# T7 sequence: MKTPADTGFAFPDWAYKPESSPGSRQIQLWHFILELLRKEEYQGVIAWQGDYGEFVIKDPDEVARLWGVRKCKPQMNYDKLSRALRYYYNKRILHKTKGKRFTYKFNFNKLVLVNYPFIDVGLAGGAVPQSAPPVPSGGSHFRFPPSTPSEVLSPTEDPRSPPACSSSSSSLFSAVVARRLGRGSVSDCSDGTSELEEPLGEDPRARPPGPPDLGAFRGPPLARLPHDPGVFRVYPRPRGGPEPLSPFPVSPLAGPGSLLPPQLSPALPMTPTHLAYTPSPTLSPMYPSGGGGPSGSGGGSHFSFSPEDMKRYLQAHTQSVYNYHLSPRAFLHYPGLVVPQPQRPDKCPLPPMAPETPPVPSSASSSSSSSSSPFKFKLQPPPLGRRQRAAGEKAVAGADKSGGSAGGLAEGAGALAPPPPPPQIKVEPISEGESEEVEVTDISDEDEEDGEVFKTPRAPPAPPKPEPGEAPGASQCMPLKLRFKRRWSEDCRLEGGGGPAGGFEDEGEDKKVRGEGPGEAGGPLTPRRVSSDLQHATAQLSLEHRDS
# Outline: as §1
# ETV3L = molecular target: T8, ETV3L (Homo sapiens, UniProt Q6ZN32 1-361)
# T8 sequence: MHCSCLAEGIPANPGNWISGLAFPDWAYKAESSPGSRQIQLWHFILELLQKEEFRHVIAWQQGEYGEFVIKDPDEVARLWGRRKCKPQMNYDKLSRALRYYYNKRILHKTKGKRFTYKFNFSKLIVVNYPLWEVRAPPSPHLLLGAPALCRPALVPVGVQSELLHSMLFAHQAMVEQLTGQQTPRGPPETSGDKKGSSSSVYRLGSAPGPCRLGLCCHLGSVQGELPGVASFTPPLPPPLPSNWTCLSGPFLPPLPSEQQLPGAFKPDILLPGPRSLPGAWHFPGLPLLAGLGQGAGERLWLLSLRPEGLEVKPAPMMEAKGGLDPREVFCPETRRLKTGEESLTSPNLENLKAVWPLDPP
# Outline: as §1
# ETS2 = molecular target: T9, ETS2 (Homo sapiens, UniProt P15036 1-469)
# T9 sequence: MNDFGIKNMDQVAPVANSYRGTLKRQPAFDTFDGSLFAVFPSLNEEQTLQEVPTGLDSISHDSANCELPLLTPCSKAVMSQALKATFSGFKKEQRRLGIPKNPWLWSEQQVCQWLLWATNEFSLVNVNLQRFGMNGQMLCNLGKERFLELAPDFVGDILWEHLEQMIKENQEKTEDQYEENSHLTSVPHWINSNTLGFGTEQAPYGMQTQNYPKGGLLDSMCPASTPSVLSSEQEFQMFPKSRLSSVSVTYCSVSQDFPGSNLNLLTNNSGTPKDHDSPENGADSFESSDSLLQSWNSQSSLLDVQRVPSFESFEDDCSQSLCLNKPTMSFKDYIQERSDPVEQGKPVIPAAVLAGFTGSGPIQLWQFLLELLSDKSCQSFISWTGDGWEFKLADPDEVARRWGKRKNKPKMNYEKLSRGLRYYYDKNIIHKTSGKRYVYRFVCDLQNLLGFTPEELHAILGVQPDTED
# Outline: as §1
# SPDEF = molecular target: T10, SPDEF (Homo sapiens, UniProt O95238 1-335)
# T10 sequence: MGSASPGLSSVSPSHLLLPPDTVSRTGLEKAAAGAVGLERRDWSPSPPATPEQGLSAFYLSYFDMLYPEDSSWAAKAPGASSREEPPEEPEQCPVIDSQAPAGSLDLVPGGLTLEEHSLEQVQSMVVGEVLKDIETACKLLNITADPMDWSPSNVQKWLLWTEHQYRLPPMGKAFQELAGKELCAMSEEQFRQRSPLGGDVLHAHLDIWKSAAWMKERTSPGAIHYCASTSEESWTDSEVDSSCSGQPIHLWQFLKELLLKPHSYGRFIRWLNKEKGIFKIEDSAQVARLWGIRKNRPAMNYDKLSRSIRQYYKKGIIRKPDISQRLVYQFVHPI
# Outline: as §1
# ETV7 = molecular target: T11, ETV7 (Homo sapiens, UniProt Q9Y603 1-341)
# T11 sequence: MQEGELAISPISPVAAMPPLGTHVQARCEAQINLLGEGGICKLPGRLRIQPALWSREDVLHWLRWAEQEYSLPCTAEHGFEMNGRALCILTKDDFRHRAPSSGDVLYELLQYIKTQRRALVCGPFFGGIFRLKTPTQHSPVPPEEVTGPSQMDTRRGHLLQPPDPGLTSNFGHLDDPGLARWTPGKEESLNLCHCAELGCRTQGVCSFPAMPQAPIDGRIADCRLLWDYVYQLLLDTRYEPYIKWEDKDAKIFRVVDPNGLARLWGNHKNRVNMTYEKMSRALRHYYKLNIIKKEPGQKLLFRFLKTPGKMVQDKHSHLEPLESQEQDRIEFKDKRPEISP
# Outline: as §1
# ETV6 = ETV6 (Homo sapiens, UniProt P41212 1-452)
# Outline: as §1
# Chain of ELF4 (Q99607 whole entry): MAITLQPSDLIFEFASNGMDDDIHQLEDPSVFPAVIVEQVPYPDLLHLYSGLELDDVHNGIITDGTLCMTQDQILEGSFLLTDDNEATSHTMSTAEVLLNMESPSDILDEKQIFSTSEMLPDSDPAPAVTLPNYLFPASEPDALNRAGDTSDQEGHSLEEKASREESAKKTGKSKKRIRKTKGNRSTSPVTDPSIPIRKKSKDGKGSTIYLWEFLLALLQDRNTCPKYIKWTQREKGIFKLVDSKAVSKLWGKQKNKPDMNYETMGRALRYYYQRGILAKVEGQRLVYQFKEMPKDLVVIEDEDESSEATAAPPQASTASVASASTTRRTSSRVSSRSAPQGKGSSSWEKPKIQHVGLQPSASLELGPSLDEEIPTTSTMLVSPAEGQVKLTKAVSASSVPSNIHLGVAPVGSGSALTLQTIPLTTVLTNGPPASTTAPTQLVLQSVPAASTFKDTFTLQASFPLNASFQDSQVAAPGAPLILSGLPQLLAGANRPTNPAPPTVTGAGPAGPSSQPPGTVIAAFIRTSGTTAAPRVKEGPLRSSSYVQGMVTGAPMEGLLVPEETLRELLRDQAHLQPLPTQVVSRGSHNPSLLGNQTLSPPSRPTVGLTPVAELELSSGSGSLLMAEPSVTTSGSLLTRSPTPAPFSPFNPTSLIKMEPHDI
# Chain of ETV6 (P41212 whole entry): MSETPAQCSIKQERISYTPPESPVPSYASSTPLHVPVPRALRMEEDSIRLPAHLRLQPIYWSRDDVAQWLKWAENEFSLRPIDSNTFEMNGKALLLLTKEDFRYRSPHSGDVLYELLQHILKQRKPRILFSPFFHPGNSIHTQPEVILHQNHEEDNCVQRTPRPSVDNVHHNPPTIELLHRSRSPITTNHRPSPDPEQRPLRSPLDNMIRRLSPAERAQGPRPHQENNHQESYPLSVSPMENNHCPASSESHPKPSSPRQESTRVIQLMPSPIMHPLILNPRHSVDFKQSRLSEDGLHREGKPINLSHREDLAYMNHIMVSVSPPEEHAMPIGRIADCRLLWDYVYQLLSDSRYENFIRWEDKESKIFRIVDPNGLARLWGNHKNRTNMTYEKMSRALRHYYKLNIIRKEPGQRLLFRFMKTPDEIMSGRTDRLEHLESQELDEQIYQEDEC
# Chain of ETV5 (P41161 whole entry): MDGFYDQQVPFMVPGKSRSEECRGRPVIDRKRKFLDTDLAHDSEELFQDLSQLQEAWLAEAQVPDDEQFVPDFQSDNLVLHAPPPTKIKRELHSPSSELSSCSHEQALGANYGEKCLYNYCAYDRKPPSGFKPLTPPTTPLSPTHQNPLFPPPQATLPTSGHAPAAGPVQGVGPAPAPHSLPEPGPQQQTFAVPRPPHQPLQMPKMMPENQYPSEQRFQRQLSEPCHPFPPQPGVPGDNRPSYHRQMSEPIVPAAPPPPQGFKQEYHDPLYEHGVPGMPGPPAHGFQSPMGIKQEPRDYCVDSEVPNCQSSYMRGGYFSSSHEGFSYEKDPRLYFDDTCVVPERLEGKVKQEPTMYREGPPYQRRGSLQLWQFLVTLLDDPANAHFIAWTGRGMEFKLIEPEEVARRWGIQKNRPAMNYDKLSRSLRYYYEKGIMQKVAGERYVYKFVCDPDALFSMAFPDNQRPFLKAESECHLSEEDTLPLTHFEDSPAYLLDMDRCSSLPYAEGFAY
# Chain of ELF1 (P32519 whole entry): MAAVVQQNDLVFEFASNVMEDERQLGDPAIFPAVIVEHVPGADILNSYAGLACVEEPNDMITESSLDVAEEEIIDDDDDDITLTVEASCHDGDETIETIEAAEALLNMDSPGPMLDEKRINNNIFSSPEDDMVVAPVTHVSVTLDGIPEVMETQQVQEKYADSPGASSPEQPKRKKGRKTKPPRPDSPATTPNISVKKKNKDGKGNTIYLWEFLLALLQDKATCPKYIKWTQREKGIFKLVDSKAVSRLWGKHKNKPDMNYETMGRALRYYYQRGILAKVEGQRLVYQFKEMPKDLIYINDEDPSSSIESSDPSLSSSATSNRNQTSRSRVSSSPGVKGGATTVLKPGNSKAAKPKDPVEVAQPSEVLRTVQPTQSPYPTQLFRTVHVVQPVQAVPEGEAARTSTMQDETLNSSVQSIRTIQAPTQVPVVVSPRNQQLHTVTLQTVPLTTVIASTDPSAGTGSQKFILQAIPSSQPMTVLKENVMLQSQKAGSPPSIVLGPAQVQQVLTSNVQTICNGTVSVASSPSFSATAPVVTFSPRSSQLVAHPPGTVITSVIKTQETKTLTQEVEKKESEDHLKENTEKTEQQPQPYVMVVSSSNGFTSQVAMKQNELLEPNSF
# Chain of SPIB (Q01892 whole entry): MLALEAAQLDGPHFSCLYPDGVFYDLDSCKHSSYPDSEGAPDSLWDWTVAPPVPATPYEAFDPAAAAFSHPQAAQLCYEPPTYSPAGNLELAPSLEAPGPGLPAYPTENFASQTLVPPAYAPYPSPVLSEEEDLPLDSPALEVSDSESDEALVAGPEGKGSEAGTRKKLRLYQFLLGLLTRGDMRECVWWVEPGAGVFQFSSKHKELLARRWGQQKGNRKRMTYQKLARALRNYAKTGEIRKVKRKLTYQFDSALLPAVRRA
# Chain of ETV1 (P50549 whole entry): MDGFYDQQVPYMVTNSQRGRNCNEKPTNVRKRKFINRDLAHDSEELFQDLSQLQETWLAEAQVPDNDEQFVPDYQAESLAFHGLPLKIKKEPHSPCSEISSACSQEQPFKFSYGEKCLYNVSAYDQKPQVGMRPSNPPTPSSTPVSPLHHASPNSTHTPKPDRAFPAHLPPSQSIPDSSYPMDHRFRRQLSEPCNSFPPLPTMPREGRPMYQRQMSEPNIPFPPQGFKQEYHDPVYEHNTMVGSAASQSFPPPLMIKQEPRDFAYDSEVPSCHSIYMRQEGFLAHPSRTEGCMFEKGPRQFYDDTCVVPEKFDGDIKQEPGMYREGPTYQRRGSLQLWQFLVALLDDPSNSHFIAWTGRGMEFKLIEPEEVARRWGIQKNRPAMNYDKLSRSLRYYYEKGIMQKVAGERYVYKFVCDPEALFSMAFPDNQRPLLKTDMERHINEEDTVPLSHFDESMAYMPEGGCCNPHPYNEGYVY
sequence,measurement,setting,value
GTCTAT,binding signal,ELK1,"1.04 fold enrichment (6-mer frequency, TF over GST control)"
same,binding signal,ELF1,"1.08 fold enrichment (6-mer frequency, TF over GST control)"
same,binding signal,EHF,"1.1 fold enrichment (6-mer frequency, TF over GST control)"
same,binding signal,SPIB,"1.01 fold enrichment (6-mer frequency, TF over GST control)"
same,binding signal,ELK3,"1.04 fold enrichment (6-mer frequency, TF over GST control)"
same,binding signal,ETV5,"1.07 fold enrichment (6-mer frequency, TF over GST control)"
same,binding signal,SPIC,"1.18 fold enrichment (6-mer frequency, TF over GST control)"
same,binding signal,ELF4,"1.11 fold enrichment (6-mer frequency, TF over GST control)"
same,binding signal,ELK4,"1 fold enrichment (6-mer frequency, TF over GST control)"
same,binding signal,ELF3,"1.12 fold enrichment (6-mer frequency, TF over GST control)"
same,binding signal,ETV1,"1.04 fold enrichment (6-mer frequency, TF over GST control)"
same,binding signal,ERF,"1.14 fold enrichment (6-mer frequency, TF over GST control)"
same,binding signal,ETV3L,"1.05 fold enrichment (6-mer frequency, TF over GST control)"
same,binding signal,ETS2,"1.01 fold enrichment (6-mer frequency, TF over GST control)"
same,binding signal,SPDEF,"1.08 fold enrichment (6-mer frequency, TF over GST control)"
same,binding signal,ETV7,"1.07 fold enrichment (6-mer frequency, TF over GST control)"
same,binding signal,ETV6,"1.03 fold enrichment (6-mer frequency, TF over GST control)"
